Results published in PubChem BioAssay (NCI).
About 79,000 compounds went through this panel and 15% of them were active in at least one assay; those are over-represented in the sample as a whole. Calls of active or inactive are those of the source. No stated cut-off is given here; in the data, active means growth inhibition above about 70%; inactive means the rest.

What was measured:
[1] = NCI Yeast Anticancer Drug Screen. Data for the rad52 strain (AID 147);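 further: 0% = growth of vehicle-treated control cultures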; conditions: S. cerevisiae rad52 mutant growth inhibition, stronger effect = higher value
How it was run: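 Genetically altered yeast (DNA damage repair defect) treated with compound; inhibition calculated relative to vehicle.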

[2] = NCI Yeast Anticancer Drug Screen. Data for the wt1 strain (AID 149);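 further: 0% = growth of vehicle-treated wt1 cultures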; conditions: S. cerevisiae wt1 strain (SPY 50644) growth inhibition, stronger effect = higher value
How it was run: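 Measured: growth of wt1 yeast under compound versus vehicle treatment, reported as inhibition.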

[3] = NCI Yeast Anticancer Drug Screen. Data for the rad50EPP+ strain (AID 151);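 further: 0% = growth of vehicle-treated control cultures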; conditions: S. cerevisiae rad50 mutant strain, stronger effect = higher value
How it was run: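 Strain rad50EPP+; compound exposure; % growth inhibition vs vehicle.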

[4] = NCI Yeast Anticancer Drug Screen. Data for the mgt1 strain (AID 153); conditions: S. cerevisiae mgt1 mutant growth inhibition, stronger effect = higher value
How it was run: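 Read-out: yeast growth inhibition vs vehicle control. Strain mgt1, drawn from a panel altered in DNA damage repair or cell cycle control.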

[5] = NCI Yeast Anticancer Drug Screen. Data for the rad50 strain (AID 155);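 further: 0% = growth of vehicle-only cultures of the same strain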; conditions: S. cerevisiae rad50 strain growth inhibition, stronger effect = higher value
How it was run: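 Growth of the mutant yeast was measured after compound exposure and referenced to vehicle-treated cultures.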

[6] = NCI Yeast Anticancer Drug Screen. Data for the mec2-1 strain (AID 157); conditions: S. cerevisiae mec2-1 strain, stronger effect = higher value
How it was run: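 Cells of the genetically defined mec2-1 yeast strain are incubated with test compound. Inhibition of growth is calculated against vehicle-treated controls.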

[7] = NCI Yeast Anticancer Drug Screen. Data for the rad14 strain (AID 159);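 further: 0% = growth of vehicle-treated control cultures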; conditions: S. cerevisiae rad14 strain growth inhibition, stronger effect = higher value
How it was run: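 Here, inhibition of yeast growth was measured after compound exposure, using a strain with a genetic defect in DNA damage repair and vehicle-treated cultures as the reference.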

[8] = NCI Yeast Anticancer Drug Screen. Data for the sgs1 mgt1 strain (AID 161);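 further: 0% = growth of cultures given vehicle only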; conditions: S. cerevisiae sgs1 mgt1 strain, stronger effect = higher value
How it was run: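 Read-out: growth inhibition vs vehicle controls. Cells: mutant yeast strain deficient in DNA damage repair.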

[9] = NCI Yeast Anticancer Drug Screen. Data for the CLN2oe strain (AID 163);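 further: 0% = growth of vehicle-only control cultures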; conditions: S. cerevisiae CLN2oe strain, stronger effect = higher value
How it was run: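 Strain altered in cell-cycle control, incubated with compound; growth compared to solvent-treated controls.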

[10] = NCI Yeast Anticancer Drug Screen. Data for the cln2 rad14 strain (AID 165);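 further: 0% = growth equal to vehicle treated cultures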; conditions: S. cerevisiae cln2 rad14 strain, stronger effect = higher value
How it was run: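 The screen exposed genetically defined yeast (cln2 rad14) to test compounds and scored growth inhibition relative to vehicle-treated controls.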

[11] = NCI Yeast Anticancer Drug Screen. Data for the bub3 strain (AID 167); conditions: S. cerevisiae bub3 mutant strain, stronger effect = higher value
How it was run: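 Whole-cell yeast assay. The mutant strain was incubated with compounds, and growth inhibition was determined by comparison with vehicle-treated cells.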

[12] = NCI Yeast Anticancer Drug Screen. Data for the wt2 strain (AID 169);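 further: 0% = growth of vehicle-treated yeast cultures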; conditions: S. cerevisiae wt2 strain growth inhibition, stronger effect = higher value
How it was run: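 Steps: yeast strain treated with compound; growth recorded; inhibition calculated relative to cultures given vehicle alone.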

[13] = NCI Yeast Anticancer Drug Screen. Data for the mlh1 strain (AID 171);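 further: 0% = growth of vehicle-treated control cultures of the same strain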; conditions: S. cerevisiae mlh1 strain growth inhibition, stronger effect = higher value
How it was run: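 Yeast screen: mutant strain plus compound, growth scored against vehicle control wells.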

[14] = NCI Yeast Anticancer Drug Screen. Data for the sgs1 strain (AID 173);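 further: 0% = growth of vehicle-only control cultures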; conditions: S. cerevisiae sgs1 mutant, stronger effect = higher value
How it was run: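 Inhibition of yeast growth served as the measure. The mutant strain was treated with each compound, and growth was normalised to cultures receiving vehicle alone.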

[15] = NCI Yeast Anticancer Drug Screen. Data for the mlh1 rad18 strain (AID 175); conditions: S. cerevisiae mlh1 rad18 strain growth inhibition, stronger effect = higher value
How it was run: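 Compound-treated yeast growth, normalised to vehicle controls. Strain bears defined DNA repair mutations.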

[16] = NCI Yeast Anticancer Drug Screen. Data for the rad18 strain (AID 177); conditions: S. cerevisiae rad18 mutant growth inhibition, stronger effect = higher value
How it was run: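 Inhibition values reflect reduced yeast growth compared with vehicle-treated controls, using a strain engineered with a DNA damage repair defect.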

[17] = at 5.0 µM (retest, dose inferred, filed as 0.5)
[18] = at 50.0 µM (retest, dose inferred, filed as 5.0)

Measured: growth inhibition

CSc1nnc(SC)nn1
active: [1]; at 100.0 µM 98% | [2]; at 100.0 µM 99% | [3]; at 100.0 µM 98% | [4]; at 33.0 µM 72% | [4]; at 100.0 µM 98% | [5]; [18] 98% | [5]; at 50.0 µM 82.2% | [5]; at 100.0 µM 96% | [6]; at 33.0 µM 77% | [6]; [18] 97% | [6]; at 50.0 µM 77.8% | [6]; at 100.0 µM 99% | [7]; at 33.0 µM 77% | [7]; at 100.0 µM 98% | [8]; [18] 99% | [8]; at 50.0 µM 82.8% | [9]; at 100.0 µM 98% | [10]; [18] 95% | [10]; at 50.0 µM 87.7% | [11]; at 33.0 µM 90% | [11]; [18] 98% | [11]; at 50.0 µM 93.1% | [11]; at 100.0 µM 99% | [12]; at 100.0 µM 99% | [13]; at 100.0 µM 99% | [14]; at 100.0 µM 98% | [15]; [18] 99% | [15]; at 50.0 µM 70.8% | [16]; at 100.0 µM 98%
inactive: [1]; at 1.2 µM 1% | [1]; at 3.7 µM 7% | [1]; at 11.0 µM 0% | [1]; at 33.0 µM 52% | [2]; at 1.2 µM -4% | [2]; at 3.7 µM -5% | [2]; at 11.0 µM -14% | [2]; at 33.0 µM 22% | [3]; at 1.2 µM 6% | [3]; at 3.7 µM 4% | [3]; at 11.0 µM -2% | [3]; at 33.0 µM 26% | [4]; at 1.2 µM 8% | [4]; at 3.7 µM 4% | [4]; at 11.0 µM 13% | [5]; at 1.2 µM -13% | [5]; at 3.7 µM -3% | [5]; [17] 51% | [5]; at 11.0 µM -2% | [5]; at 33.0 µM 45% | [6]; at 1.2 µM 9% | [6]; at 3.7 µM 1% | [6]; [17] 57% | [6]; at 11.0 µM 16% | [7]; at 1.2 µM -10% | [7]; at 3.7 µM 0% | [7]; at 11.0 µM 34% | [8]; [17] -10% | [9]; at 1.2 µM 12% | [9]; at 3.7 µM -6% | [9]; at 11.0 µM 15% | [9]; at 33.0 µM 31% | [10]; [17] 57% | [11]; at 1.2 µM 11% | [11]; at 3.7 µM 27% | [11]; [17] 34% | [11]; at 11.0 µM 65% | [12]; at 1.2 µM 9% | [12]; at 3.7 µM 5% | [12]; at 11.0 µM 3% | [12]; at 33.0 µM 38% | [13]; at 1.2 µM -2% | [13]; at 3.7 µM 6% | [13]; at 11.0 µM 15% | [13]; at 33.0 µM 55% | [14]; at 1.2 µM -2% | [14]; at 3.7 µM 3% | [14]; at 11.0 µM 0% | [14]; at 33.0 µM 44% | [15]; [17] 58% | [16]; at 1.2 µM -4% | [16]; at 3.7 µM 11% | [16]; at 11.0 µM 12% | [16]; at 33.0 µM 67%

CCCCCCN(CCCCCC)CC(O)c1ccnc2ccc(OC)cc12 (stereo unspecified)
inactive: [1]; at 1.2 µM 0% | [1]; at 3.7 µM -2% | [1]; at 11.0 µM -5% | [1]; at 33.0 µM -7% | [1]; at 100.0 µM 66% | [2]; at 1.2 µM -1% | [2]; at 3.7 µM -3% | [2]; at 11.0 µM -5% | [2]; at 33.0 µM -7% | [2]; at 100.0 µM 15% | [3]; at 1.2 µM -4% | [3]; at 3.7 µM -2% | [3]; at 11.0 µM -2% | [3]; at 33.0 µM -5% | [3]; at 100.0 µM -8% | [4]; at 1.2 µM 1% | [4]; at 3.7 µM 2% | [4]; at 11.0 µM 0% | [4]; at 33.0 µM -3% | [5]; at 1.2 µM 1% | [5]; at 3.7 µM 1% | [5]; [17] -9% | [5]; at 11.0 µM -1% | [5]; at 33.0 µM -3% | [5]; [18] 27% | [5]; at 50.0 µM -10.1% | [5]; at 100.0 µM 69% | [6]; at 1.2 µM 2% | [6]; at 3.7 µM -1% | [6]; [17] -5% | [6]; at 11.0 µM 1% | [6]; at 33.0 µM 2% | [6]; [18] 18% | [6]; at 50.0 µM 1.15% | [6]; at 100.0 µM 67% | [7]; at 1.2 µM -2% | [7]; at 3.7 µM -3% | [7]; at 11.0 µM -4% | [7]; at 33.0 µM -5% | [7]; at 100.0 µM 63% | [8]; [17] -9% | [8]; [18] 49% | [9]; at 1.2 µM 6% | [9]; at 3.7 µM 1% | [9]; at 11.0 µM -1% | [9]; at 33.0 µM 1% | [9]; at 100.0 µM 36% | [10]; [17] -12% | [10]; [18] 26% | [10]; at 50.0 µM -8.6% | [11]; at 1.2 µM 5% | [11]; at 3.7 µM 5% | [11]; [17] -1% | [11]; at 11.0 µM 6% | [11]; at 33.0 µM 4% | [11]; [18] 40% | [11]; at 50.0 µM 26.6% | [11]; at 100.0 µM 61% | [12]; at 1.2 µM -1% | [12]; at 3.7 µM -4% | [12]; at 11.0 µM -5% | [12]; at 33.0 µM -5% | [12]; at 100.0 µM 68% | [13]; at 1.2 µM -1% | [13]; at 3.7 µM -3% | [13]; at 11.0 µM -3% | [13]; at 33.0 µM -4% | [14]; at 1.2 µM -3% | [14]; at 3.7 µM -2% | [14]; at 11.0 µM -3% | [14]; at 33.0 µM -3% | [15]; [17] -3% | [15]; [18] 14% | [15]; at 50.0 µM 38.1% | [16]; at 1.2 µM -5% | [16]; at 3.7 µM -7% | [16]; at 11.0 µM -7% | [16]; at 33.0 µM -13% | [16]; at 100.0 µM 35%
active: [4]; at 100.0 µM 74% | [8]; at 50.0 µM 74.5% | [13]; at 100.0 µM 74% | [14]; at 100.0 µM 79%

Clc1ccc(NCNC2Nc3ccccc3N2)cc1Cl
active: [1]; at 33.0 µM 97% | [1]; at 100.0 µM 98% | [2]; at 33.0 µM 81% | [2]; at 100.0 µM 99% | [3]; at 11.0 µM 88% | [3]; at 33.0 µM 98% | [3]; at 100.0 µM 98% | [4]; at 33.0 µM 85% | [4]; at 100.0 µM 99% | [5]; at 33.0 µM 93% | [5]; [18] 99% | [5]; at 100.0 µM 98% | [6]; at 33.0 µM 93% | [6]; [18] 99% | [6]; at 100.0 µM 98% | [7]; at 33.0 µM 96% | [7]; at 100.0 µM 99% | [8]; [18] 99% | [9]; at 33.0 µM 89% | [9]; at 100.0 µM 98% | [10]; [18] 83% | [11]; at 33.0 µM 91% | [11]; [18] 99% | [11]; at 100.0 µM 99%
inactive: [1]; at 1.2 µM -1% | [1]; at 3.7 µM -1% | [1]; at 11.0 µM 18% | [2]; at 1.2 µM 2% | [2]; at 3.7 µM 7% | [2]; at 11.0 µM 8% | [3]; at 1.2 µM 8% | [3]; at 3.7 µM 16% | [4]; at 1.2 µM -4% | [4]; at 3.7 µM -3% | [4]; at 11.0 µM 4% | [5]; at 1.2 µM -1% | [5]; at 3.7 µM -3% | [5]; [17] 4% | [5]; at 11.0 µM 17% | [5]; at 50.0 µM 25.6% | [6]; at 1.2 µM 0% | [6]; at 3.7 µM 5% | [6]; [17] -6% | [6]; at 11.0 µM 17% | [6]; at 50.0 µM 9.15% | [7]; at 1.2 µM 0% | [7]; at 3.7 µM 3% | [7]; at 11.0 µM 13% | [8]; [17] 18% | [8]; at 50.0 µM 8.15% | [9]; at 1.2 µM -5% | [9]; at 3.7 µM -13% | [9]; at 11.0 µM -3% | [10]; [17] 20% | [10]; at 50.0 µM -9.7% | [11]; at 1.2 µM 1% | [11]; at 3.7 µM -8% | [11]; [17] 26% | [11]; at 11.0 µM -2% | [11]; at 50.0 µM 10.2%
